According to the supplement of paper PMC11732987, “Enantioselective OTUD7B fragment discovery through chemoproteomics screening and high-throughput optimisation” (Communications Chemistry, 2025):

Legend:
Experiment in all cases: log2 ratio of Biotin-Ahx-Ub-VS probe labelling (fragment/DMSO); higher = less target engagement (more negative = stronger competition), active = hit call of the paper (q ≤ 0.05, log2 ratio ≤ -1)
Details in all cases: compound concentration: 200 uM; treatment time: 3 h
[1] = target: T1, ALG13 (UniProt Q9NP73)
T1 sequence (whole entry): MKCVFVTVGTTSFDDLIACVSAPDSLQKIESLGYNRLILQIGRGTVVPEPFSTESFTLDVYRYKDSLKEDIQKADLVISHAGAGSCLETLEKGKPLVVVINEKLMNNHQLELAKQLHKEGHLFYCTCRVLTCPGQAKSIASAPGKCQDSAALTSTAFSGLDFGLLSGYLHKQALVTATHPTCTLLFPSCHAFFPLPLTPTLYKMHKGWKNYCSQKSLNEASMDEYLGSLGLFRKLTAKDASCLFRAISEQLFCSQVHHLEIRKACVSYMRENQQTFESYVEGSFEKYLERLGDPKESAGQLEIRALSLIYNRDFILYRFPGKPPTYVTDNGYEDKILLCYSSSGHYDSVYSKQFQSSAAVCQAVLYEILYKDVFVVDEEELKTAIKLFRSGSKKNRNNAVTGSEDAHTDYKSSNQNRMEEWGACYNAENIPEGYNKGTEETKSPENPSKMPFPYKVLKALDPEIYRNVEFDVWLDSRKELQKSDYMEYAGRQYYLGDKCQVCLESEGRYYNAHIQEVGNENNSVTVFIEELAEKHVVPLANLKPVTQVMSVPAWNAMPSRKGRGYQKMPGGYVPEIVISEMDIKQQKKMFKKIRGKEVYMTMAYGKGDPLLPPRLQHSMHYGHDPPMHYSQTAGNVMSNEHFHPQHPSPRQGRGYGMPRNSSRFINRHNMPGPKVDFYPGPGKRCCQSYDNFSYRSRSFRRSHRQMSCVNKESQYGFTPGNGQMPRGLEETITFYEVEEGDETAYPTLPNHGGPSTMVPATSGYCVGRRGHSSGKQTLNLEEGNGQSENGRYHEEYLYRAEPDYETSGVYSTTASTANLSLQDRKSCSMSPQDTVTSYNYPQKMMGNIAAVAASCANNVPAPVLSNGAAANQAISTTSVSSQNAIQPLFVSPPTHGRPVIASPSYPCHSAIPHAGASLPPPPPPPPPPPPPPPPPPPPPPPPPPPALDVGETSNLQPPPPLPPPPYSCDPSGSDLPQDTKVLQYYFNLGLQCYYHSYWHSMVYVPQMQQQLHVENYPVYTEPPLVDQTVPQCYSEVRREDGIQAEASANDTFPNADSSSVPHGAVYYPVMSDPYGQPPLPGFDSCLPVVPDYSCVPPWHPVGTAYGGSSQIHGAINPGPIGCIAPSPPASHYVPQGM
Outline: (§1)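 HEK293T lysate (495 µg per sample, in Tris/CHAPS/IGEPAL buffer with protease inhibitors) was treated in triplicate with fragment at 200 µM or with DMSO for 3 h. It was then treated with Biotin-Ahx-Ub-VS (0.5 µM final) for 1 h. Labelled DUBs were NeutrAvidin-enriched, digested with LysC and trypsin, and run by diaPASEF LC-MS/MS. Spectronaut label-free quantities were global-median-normalised. Values are average log2 ratios fragment/DMSO by unpaired t-test, using proteins with ≥2 unique peptides.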

[2] = target: ATXN3 (UniProt P54252)
Outline: as §1

[3] = target: T2, BAP1 (UniProt Q92560)
T2 sequence (whole entry): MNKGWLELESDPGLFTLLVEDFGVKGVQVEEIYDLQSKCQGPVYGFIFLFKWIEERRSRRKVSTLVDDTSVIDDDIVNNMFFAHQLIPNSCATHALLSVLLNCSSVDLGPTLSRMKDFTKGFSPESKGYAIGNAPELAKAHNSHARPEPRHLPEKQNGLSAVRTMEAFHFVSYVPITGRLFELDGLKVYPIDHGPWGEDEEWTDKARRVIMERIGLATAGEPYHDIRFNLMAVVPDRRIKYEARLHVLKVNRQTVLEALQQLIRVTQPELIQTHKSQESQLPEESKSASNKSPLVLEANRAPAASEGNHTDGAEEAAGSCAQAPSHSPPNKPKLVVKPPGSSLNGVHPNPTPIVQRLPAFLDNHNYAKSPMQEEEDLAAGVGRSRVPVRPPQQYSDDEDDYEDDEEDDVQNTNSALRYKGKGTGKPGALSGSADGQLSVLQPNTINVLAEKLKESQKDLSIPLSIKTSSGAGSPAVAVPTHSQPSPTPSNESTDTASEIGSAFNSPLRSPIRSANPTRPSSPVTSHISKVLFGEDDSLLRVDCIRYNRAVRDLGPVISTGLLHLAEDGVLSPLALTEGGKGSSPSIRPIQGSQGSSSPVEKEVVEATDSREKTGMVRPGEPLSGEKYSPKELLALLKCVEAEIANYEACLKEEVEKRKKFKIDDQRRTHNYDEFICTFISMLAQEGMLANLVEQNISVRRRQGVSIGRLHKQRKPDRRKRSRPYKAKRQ
Outline: as §1

[4] = target: EIF3F (UniProt O00303)
Outline: as §1

[5] = target: EIF3H (UniProt O15372)
Outline: as §1

[6] = target: T3, FAM105A (UniProt Q9NUU6)
T3 sequence (whole entry): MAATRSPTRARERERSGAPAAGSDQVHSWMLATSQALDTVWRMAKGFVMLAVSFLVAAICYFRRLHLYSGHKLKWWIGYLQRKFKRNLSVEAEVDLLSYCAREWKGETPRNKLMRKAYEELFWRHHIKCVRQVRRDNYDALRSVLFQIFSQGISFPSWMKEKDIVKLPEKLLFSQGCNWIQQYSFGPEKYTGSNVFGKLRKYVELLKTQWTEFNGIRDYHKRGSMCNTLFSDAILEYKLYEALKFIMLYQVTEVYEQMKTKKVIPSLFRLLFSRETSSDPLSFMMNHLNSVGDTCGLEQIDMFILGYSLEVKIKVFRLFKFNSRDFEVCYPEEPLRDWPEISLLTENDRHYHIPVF
Outline: as §1

[7] = target: OTUB1 (UniProt Q96FW1)
Outline: as §1

[8] = target: T4, OTUD4 (UniProt Q01804)
T4 sequence (whole entry): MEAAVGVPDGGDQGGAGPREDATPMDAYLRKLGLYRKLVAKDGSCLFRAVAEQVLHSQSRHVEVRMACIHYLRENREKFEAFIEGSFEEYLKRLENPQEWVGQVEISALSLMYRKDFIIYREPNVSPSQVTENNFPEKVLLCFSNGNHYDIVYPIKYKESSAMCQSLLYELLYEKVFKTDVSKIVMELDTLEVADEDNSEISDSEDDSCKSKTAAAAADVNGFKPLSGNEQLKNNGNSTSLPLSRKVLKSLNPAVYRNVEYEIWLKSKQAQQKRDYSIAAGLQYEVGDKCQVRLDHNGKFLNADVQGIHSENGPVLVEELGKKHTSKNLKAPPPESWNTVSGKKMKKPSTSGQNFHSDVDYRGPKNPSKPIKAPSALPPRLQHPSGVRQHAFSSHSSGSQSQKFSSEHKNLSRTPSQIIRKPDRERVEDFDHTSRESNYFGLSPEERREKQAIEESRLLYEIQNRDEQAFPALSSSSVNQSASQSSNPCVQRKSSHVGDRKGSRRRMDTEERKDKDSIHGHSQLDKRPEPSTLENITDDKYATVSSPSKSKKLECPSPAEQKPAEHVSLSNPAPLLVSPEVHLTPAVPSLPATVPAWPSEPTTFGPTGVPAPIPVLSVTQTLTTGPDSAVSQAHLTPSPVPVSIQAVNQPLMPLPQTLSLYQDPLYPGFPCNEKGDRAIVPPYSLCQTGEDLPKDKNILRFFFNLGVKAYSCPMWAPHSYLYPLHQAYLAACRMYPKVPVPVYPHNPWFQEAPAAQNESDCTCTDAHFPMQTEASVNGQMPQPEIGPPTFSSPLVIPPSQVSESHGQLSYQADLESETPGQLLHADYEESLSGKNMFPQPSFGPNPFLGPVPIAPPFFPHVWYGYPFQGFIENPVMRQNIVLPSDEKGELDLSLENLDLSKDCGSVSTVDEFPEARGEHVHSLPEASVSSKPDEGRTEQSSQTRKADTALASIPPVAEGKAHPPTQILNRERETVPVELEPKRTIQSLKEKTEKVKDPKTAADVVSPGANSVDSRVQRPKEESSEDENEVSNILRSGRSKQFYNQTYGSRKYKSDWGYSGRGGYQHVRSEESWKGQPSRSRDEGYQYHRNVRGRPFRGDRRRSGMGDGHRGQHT
Outline: as §1

[9] = target: T5, OTUD5 (UniProt Q96G74)
T5 sequence (whole entry): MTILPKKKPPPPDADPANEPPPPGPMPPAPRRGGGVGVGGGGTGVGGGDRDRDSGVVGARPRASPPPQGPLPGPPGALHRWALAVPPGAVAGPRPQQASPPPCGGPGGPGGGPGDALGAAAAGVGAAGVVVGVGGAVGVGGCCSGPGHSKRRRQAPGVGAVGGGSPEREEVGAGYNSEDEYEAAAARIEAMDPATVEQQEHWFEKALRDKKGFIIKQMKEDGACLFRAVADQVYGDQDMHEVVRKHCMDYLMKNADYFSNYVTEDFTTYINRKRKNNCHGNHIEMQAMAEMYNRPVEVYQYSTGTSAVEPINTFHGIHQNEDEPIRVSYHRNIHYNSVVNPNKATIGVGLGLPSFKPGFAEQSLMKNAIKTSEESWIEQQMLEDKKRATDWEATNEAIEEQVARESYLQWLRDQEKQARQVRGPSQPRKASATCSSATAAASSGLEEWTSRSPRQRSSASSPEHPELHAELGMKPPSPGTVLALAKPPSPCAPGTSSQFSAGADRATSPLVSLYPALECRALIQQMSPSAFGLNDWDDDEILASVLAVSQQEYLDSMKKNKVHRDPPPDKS
Outline: as §1

Measured: log2 ratio of Biotin-Ahx-Ub-VS probe labelling

Sequence of OTUB1 (Q96FW1 whole entry): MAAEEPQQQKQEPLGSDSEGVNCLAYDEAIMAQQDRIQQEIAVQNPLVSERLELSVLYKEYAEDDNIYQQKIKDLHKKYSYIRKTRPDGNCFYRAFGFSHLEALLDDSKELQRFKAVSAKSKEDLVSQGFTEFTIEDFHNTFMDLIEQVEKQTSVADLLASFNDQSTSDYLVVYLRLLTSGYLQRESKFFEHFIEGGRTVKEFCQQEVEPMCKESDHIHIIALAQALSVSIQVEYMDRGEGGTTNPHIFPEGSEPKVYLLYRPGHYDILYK
Sequence of EIF3H (O15372 whole entry): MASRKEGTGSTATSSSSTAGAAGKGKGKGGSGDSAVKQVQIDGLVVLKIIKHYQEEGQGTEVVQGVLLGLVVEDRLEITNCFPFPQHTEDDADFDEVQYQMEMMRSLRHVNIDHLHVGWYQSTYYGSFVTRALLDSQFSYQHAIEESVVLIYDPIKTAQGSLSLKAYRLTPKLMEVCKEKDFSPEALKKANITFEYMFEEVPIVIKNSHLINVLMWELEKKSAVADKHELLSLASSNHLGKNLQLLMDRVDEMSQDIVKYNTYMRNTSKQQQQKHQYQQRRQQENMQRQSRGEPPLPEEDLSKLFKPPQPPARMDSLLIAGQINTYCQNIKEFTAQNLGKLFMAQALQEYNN
Sequence of ATXN3 (P54252 whole entry): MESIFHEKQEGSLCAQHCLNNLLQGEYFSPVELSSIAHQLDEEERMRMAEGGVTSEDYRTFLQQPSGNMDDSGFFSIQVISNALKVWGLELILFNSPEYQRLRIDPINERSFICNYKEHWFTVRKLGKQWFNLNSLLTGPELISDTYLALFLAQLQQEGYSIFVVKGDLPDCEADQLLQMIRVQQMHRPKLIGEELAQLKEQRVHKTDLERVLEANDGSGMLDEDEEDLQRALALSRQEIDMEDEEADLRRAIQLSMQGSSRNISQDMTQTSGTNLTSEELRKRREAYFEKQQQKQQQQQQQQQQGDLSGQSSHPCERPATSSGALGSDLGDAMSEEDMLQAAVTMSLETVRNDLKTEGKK
Sequence of EIF3F (O00303 whole entry): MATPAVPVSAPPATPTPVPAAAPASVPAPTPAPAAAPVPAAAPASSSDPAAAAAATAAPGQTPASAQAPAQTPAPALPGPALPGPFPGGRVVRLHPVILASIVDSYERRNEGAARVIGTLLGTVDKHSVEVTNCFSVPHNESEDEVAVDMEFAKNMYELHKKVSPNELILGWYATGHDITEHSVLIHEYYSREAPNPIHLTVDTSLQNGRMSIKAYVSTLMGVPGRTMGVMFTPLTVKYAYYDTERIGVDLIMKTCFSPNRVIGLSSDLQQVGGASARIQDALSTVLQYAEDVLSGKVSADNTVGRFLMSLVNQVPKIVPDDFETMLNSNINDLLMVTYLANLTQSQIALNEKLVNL

C/C(=C\CNC(=O)CCl)c1cnn(C)c1.Cl
inactive: [1] 0.0802 | [2] -0.277 | [4] -0.217 | [5] 0.0454 | [6] 0.298 | [7] -0.376 | [8] 0.00615 | [9] -0.115
active: [3] -1.56
